Values without a mark were called inactive. Records with an inconclusive call do not appear. Entries that show only a call come without a potency. Active and inactive are the calls of the source. Calls come from the whole dose curve; as a rule, active = well fitted curve in the direction sought with a large enough effect in the repeat runs; inconclusive = weak or mixed curves; inactive = no such curve, though single readings can be large; an effect the other way counts as inactive or inconclusive.
Tests used:
[1] = A CellTox Green Cytotoxicity Assay to monitor cytotoxicity in HEK293 cells - 40 hour (AID 1224871); note: nearly all actives have a fitted effect of over 45% in size; note: potency is the fitted concentration of half-maximal effect
Method in brief: (§1)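 Each value comes from one timepoint of a single continuous run in which HEK293 cells with CellTox Green were exposed to compound for up to 40 h at 37 C, dye fluorescence rising with cell death.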

[2] = qHTS RealTime-Glo MT Cell Viability Assay in HEK293 cells - 16 hour (AID 1224872); note: top concentration of the series differs between compounds; nearly all actives have a fitted effect of over 50% in size
Method in brief: (§2)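 Assay medium contained NanoLuc luciferase plus cell-permeant prosubstrate, added with HEK293 cells at 600 cells/well. After 5 h at 37 C/5% CO2 compounds were added; plates stayed at 37 C for 40 h with serial luminescence reads.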

[3] = qHTS RealTime-Glo MT Cell Viability Assay in HepG2 cells - 8 hour (AID 1224873); note: nearly all actives have a fitted effect of over 55% in size
Method in brief: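 HepG2 cells mixed with RealTime-Glo MT reagents (NanoLuc plus cell-permeant prosubstrate) were seeded at 600 cells/well, incubated 5 h at 37 C/5% CO2, then pinned with compounds in DMSO; nonlytic luminescence tracked viability during 40 h treatment.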

[4] = qHTS RealTime-Glo MT Cell Viability Assay in HEK293 cells - 40 hour (AID 1224874); conditions: RealTime-Glo luminescence; max response: hits give low values; note: nearly all actives have a fitted effect of over 50% in size
Method in brief: (§3)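 qHTS format; HEK293 cells with NanoLuc/prosubstrate reagent, 37 C/5% CO2 for 5 h pre-dosing; compounds 23 nL in DMSO; luminescence at each time point reflects viable cells.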

[5] = A CellTox Green Cytotoxicity Assay to monitor cytotoxicity in HEK293 cells - 24 hour (AID 1224875); note: nearly all actives have a fitted effect of over 45% in size; note: potency is the fitted concentration of half-maximal effect
Method in brief: as §1

[6] = A CellTox Green Cytotoxicity Assay to monitor cytotoxicity in HepG2 cells - 16 hour (AID 1224876); note: nearly all actives have a fitted effect of over 45% in size; note: potency is the fitted concentration of half-maximal effect
Method in brief: (§4)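 Continuous culture of HepG2 cells with a membrane-impermeant DNA dye; rising fluorescence marks dead cells. Compound exposure lasted up to 40 h at 37 C, with reads every 8 h from 0 h.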

[7] = qHTS RealTime-Glo MT Cell Viability Assay in HepG2 cells - 32 hour (AID 1224877); note: nearly all actives have a fitted effect of over 55% in size
Method in brief: (§5)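 qHTS, HepG2, 600 cells/well, RealTime-Glo (NanoLuc + prosubstrate) added with cells; 5 h preincubation; DMSO compound addition; 37 C; luminescence at 0/8/16/24/32/40 h.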

[8] = A CellTox Green Cytotoxicity Assay to monitor cytotoxicity in HepG2 cells - 24 hour (AID 1224878); note: nearly all actives have a fitted effect of over 45% in size; note: potency is the fitted concentration of half-maximal effect
Method in brief: as §4

[9] = A CellTox Green Cytotoxicity Assay to monitor cytotoxicity in HepG2 cells - 40 hour (AID 1224879); note: nearly all actives have a fitted effect of over 40% in size; note: potency is the fitted concentration of half-maximal effect
Method in brief: as §4

[10] = qHTS RealTime-Glo MT Cell Viability Assay in HEK293 cells - 0 hour (AID 1224880)
Method in brief: as §3

[11] = A CellTox Green Cytotoxicity Assay to monitor cytotoxicity in HEK293 cells - 32 hour (AID 1224881); note: nearly all actives have a fitted effect of over 40% in size; note: potency is the fitted concentration of half-maximal effect
Method in brief: as §1

[12] = A CellTox Green Cytotoxicity Assay to monitor cytotoxicity in HepG2 cells - 0 hour (AID 1224882); note: nearly all actives have a fitted effect of over 35% in size; note: potency is the fitted concentration of half-maximal effect
Method in brief: as §4

[13] = A CellTox Green Cytotoxicity Assay to monitor cytotoxicity in HepG2 cells - 32 hour (AID 1224883); note: nearly all actives have a fitted effect of over 50% in size; note: potency is the fitted concentration of half-maximal effect
Method in brief: as §4

[14] = A CellTox Green Cytotoxicity Assay to monitor cytotoxicity in HEK293 cells - 8 hour (AID 1224884); note: nearly all actives have a fitted effect of over 35% in size; note: potency is the fitted concentration of half-maximal effect
Method in brief: as §1

[15] = qHTS RealTime-Glo MT Cell Viability Assay in HepG2 cells - 16 hour (AID 1224885); note: nearly all actives have a fitted effect of over 50% in size
Method in brief: as §5

[16] = qHTS RealTime-Glo MT Cell Viability Assay in HEK293 cells - 24 hour (AID 1224886)
Method in brief: as §2

[17] = qHTS RealTime-Glo MT Cell Viability Assay in HEK293 cells - 8 hour (AID 1224887)
Method in brief: as §3

[18] = A CellTox Green Cytotoxicity Assay to monitor cytotoxicity in HEK293 cells - 16 hour (AID 1224888); note: nearly all actives have a fitted effect of over 35% in size; note: potency is the fitted concentration of half-maximal effect
Method in brief: as §1

[19] = qHTS RealTime-Glo MT Cell Viability Assay in HepG2 cells - 0 hour (AID 1224889); note: nearly all actives have a fitted effect of over 50% in size
Method in brief: as §5

[20] = A CellTox Green Cytotoxicity Assay to monitor cytotoxicity in HepG2 cells - 8 hour (AID 1224890); note: nearly all actives have a fitted effect of over 45% in size; note: potency is the fitted concentration of half-maximal effect
Method in brief: as §4

Row | SMILES | Potency [1] | Potency [2] | outcome [3] | max response [4] | Potency [5] | Potency [6] | Potency [7] | Potency [8] | Potency [9] | outcome [10] | Potency [11] | Potency [12] | Potency [13] | Potency [14] | outcome [15] | Potency [16] | Potency [17] | Potency [18] | Potency [19] | Potency [20]
1 | CC(C)COC(=O)C(C)C | inactive | inactive | inactive | 3.76% | inactive | inactive | inactive | inactive | inactive | inactive | inactive | inactive | inactive | inactive | inactive | inactive | inactive | inactive | inactive | inactive
2 | CCN1CCCC(OC(=O)C(c2ccccc2)c2ccccc2)C1 (stereo unspecified) | inactive | inactive | inactive | 14.8% | inactive | inactive | inactive | inactive | inactive | inactive | inactive | inactive | inactive | inactive | inactive | inactive | inactive | inactive | inactive | 
3 | Cc1cc(C)c(NC(=O)CN(CC(=O)O)CC(=O)O)c(C)c1Br | inactive | inactive | inactive | -1.32% | inactive | inactive | inactive | inactive | inactive | inactive | inactive | inactive | inactive | inactive | inactive | inactive | inactive | inactive | inactive | inactive
4 | CC(=O)CCc1ccc(O)cc1 | inactive | inactive | inactive | -1.37% | inactive | inactive | inactive | inactive | inactive | inactive | inactive | inactive | inactive | inactive | inactive | inactive | inactive | inactive | inactive | inactive
5 | CCCCC1CCCCC(=O)O1 (stereo unspecified) | inactive | inactive | inactive | 13.6% | inactive | inactive | inactive | inactive | inactive | inactive | inactive | inactive | inactive | inactive | inactive | inactive | inactive | inactive | inactive | inactive
6 | CCCc1ccc(N)cc1 | inactive | inactive | inactive | -1.79% | inactive | inactive | inactive | inactive | inactive | inactive | inactive | inactive | inactive | inactive | inactive | inactive | inactive |  | inactive | inactive
7 | CC(C)(C)OC(=O)N1C[C@@H](F)C[C@H]1C(=O)O | inactive | inactive | inactive | 2.11% | inactive | inactive | inactive | inactive | inactive | inactive | inactive | inactive | inactive | inactive | inactive | inactive | inactive | inactive | inactive | 
8 | CCCCCN(CCCCC)C(=O)C(CCC(=O)O)NC(=O)c1ccc(Cl)c(Cl)c1 (stereo unspecified) | inactive | inactive | inactive | -6.43% | inactive | inactive | inactive | inactive | inactive | inactive | inactive | inactive | inactive | inactive | inactive | inactive |  | inactive | inactive | 
9 | CC/C=C\C#N | inactive | inactive | inactive | 20.1% | inactive | inactive | inactive | inactive | inactive | inactive | inactive | inactive | inactive | inactive | inactive | inactive | inactive |  | inactive | 
10 | Cc1nc(-c2ccc(OCC(C)C)c(C#N)c2)sc1C(=O)O | inactive | inactive | inactive | -0.381% | inactive | inactive | inactive | inactive | inactive | inactive | inactive | inactive | inactive | inactive | inactive | inactive |  | inactive | inactive | inactive
11 | CCOC(=O)Nc1ccc2c(c1)N(C(=O)CCN1CCOCC1)c1ccccc1S2 | inactive | inactive | inactive | -6.68% | inactive | inactive | inactive | inactive | inactive | inactive | inactive | inactive | inactive | inactive | inactive | inactive | inactive | inactive | inactive | inactive
12 | CCC(=O)c1cccc(Cl)c1 | inactive | inactive | inactive | 3.96% | inactive | inactive | inactive | inactive | inactive | inactive | inactive | inactive | inactive | inactive | inactive | inactive | inactive | inactive | inactive | inactive
13 | CC(C)CCCC(C)NCCC(C)C (stereo unspecified) | inactive | inactive | inactive | 0.252% | inactive | inactive | inactive | inactive | inactive | inactive | inactive | inactive | inactive | inactive | inactive | inactive | inactive | inactive | inactive | inactive
14 | O=C(CCOCCOCCOCCOCCC(=O)Nc1c(I)cc(I)c(C(=O)O)c1I)Nc1c(I)cc(I)c(C(=O)O)c1I | inactive | inactive | inactive | -0.881% | inactive | inactive | inactive | inactive | inactive | inactive | inactive | inactive | inactive | inactive | inactive | inactive | inactive | inactive | inactive | inactive
15 | CCC(=O)Nc1cccc(N)c1 | inactive | inactive | inactive | 0.318% | inactive | inactive | inactive | inactive | inactive | inactive | inactive | inactive | inactive | inactive | inactive | inactive | inactive | inactive | inactive | inactive
16 | O=c1[nH]c(=O)n([C@H]2O[C@H](CO)[C@@H](O)[C@@H]2O)cc1/C=C\Br | inactive | inactive | inactive | 3.79% | inactive | inactive | inactive | inactive | inactive | inactive | inactive | inactive | inactive | inactive | inactive | inactive | inactive | inactive | inactive | inactive
17 | COc1ccc2cc(C=O)ccc2c1 | inactive | inactive | inactive | 2.85% | inactive | inactive | inactive | inactive | inactive | inactive | inactive | inactive | inactive | inactive | inactive | inactive |  | inactive | inactive | inactive
18 | COC[C@H](c1ccc(C(F)(F)F)cc1)N1CCN(C2(C)CCN(C(=O)c3c(C)ncnc3C)CC2)C[C@H]1C | inactive | inactive | inactive | -19.9% | inactive | inactive | inactive | inactive | inactive | inactive | inactive | inactive | inactive | inactive | inactive | inactive | inactive | inactive | inactive | inactive
19 | CNC(=O)c1c(I)c(NC(=O)CCCCC(=O)Nc2c(I)c(C(=O)O)c(I)c(C(=O)NC)c2I)c(I)c(C(=O)O)c1I | inactive | inactive | inactive | -0.381% | inactive | inactive | inactive | inactive | inactive | inactive | inactive | inactive | inactive | inactive | inactive | inactive |  | inactive | inactive | 
20 | COc1cc(CCC(C)=O)ccc1O | inactive | inactive | inactive | -0.231% | inactive | inactive | inactive | inactive | inactive | inactive | inactive | inactive | inactive | inactive | inactive | inactive | inactive |  | inactive | inactive
21 | C=C(C)[C@H]1CC=C(C)CC1 | inactive | inactive | inactive | 0.727% | inactive | inactive | inactive | inactive | inactive | inactive | inactive | inactive | inactive | inactive | inactive | inactive | inactive | inactive | inactive | 
22 | COc1ccc(NC(C)=O)cc1 | inactive | inactive | inactive | -7.34% | inactive | inactive | inactive | inactive | inactive | inactive | inactive | inactive | inactive | inactive | inactive | inactive | inactive | inactive | inactive | inactive
23 | Nc1ccn(C2CO[C@H](CO)O2)c(=O)n1 (stereo partly specified) | 15.1 µM (active) | inactive | inactive | -2.21% | 19 µM (active) | 8.49 µM (active) | inactive | 6.74 µM (active) | 7.56 µM (active) | inactive | 19 µM (active) | 26.8 µM (active) | 5.35 µM (active) | 16.9 µM (active) | inactive | inactive | inactive | 19 µM (active) | inactive | 19 µM (active)
24 | CC(C)CCCC(C)CCCC(C)CCCCC(C)CCCC(C)CCCC(C)C (stereo unspecified) | inactive | inactive | inactive | 3.24% | inactive | inactive | inactive | inactive | inactive | inactive | inactive | inactive | inactive | inactive | inactive | inactive | inactive | inactive | inactive | inactive
25 | Cc1ccc(N)cc1[N+](=O)[O-] | inactive | inactive | inactive | -16.8% | inactive | inactive | inactive | inactive | inactive | inactive | inactive | inactive | inactive | inactive | inactive | inactive |  | inactive | inactive | inactive

— PubChem BioAssay (Tox21)
